What follows are sequences tested against ATG16L1 (assay: pooled miR-30 sensor sort-seq; sequence = guide strand). Conditions: shRNA.
Further: reference of the scale not given here.

Sequence | sensor-assay potency score (higher = more potent)
TTTTTCTCCAAATACTTCCCAA | -0.436
TTTTGCTTCATTCATCTGCATC | -1.44
TTTATGCAGACTTTGCTGCGTA | -0.62
TTTGTCCACACTGACAACGTGC | -0.838

These sequences were tested against ATHL1 in the same assay as above. Conditions: shRNA.

Sequence | sensor-assay potency score (higher = more potent)
TTTTTGGCAAAGCTGCACCTGA | -0.809
TGGAACATCAGGATACTCGGGA | -0.126
TCCACAGTGAGTGACTCGGTGG | -1.15
TTGATCTTGTCAGCCACCGCCA | -0.876
TAAATCTCCAGATTTTTCCTGC | 0.146
TACACAGAGTTGTTGACCCCTG | -0.218
TTGGTGTACACAGAGTTGTTGA | -0.594
TCGAAATAGCTGCAGGTCCTGG | -1.24
TCGAGCTGTGACCTCCACGGTC | -1.01
TACCTTGATCTTGTCAGCCACC | -0.985
TCAAAGGGTACCTTGATCTTGT | 0.372

What follows are sequences tested against ATOX1 in the same assay as above. Conditions: shRNA.

Sequence | sensor-assay potency score (higher = more potent)
TAACTCCTCCAAGCTTATTGAG | -1.42
TCAGATTCAATGCAGACCTTCT | -0.2
TACTTAACTCCTCCAAGCTTAT | -1.31
AATGCAGACCTTCTTGTTGGGC | -0.556
ATACTTAACTCCTCCAAGCTTA | -0.272
TCAATGTCATACTTAACTCCTC | -0.482
AACTCCTCCAAGCTTATTGAGG | -1.32
AAGCAGAGTGTCCATGCTGTGC | -1.19
TTTCTTCAGGGTTGCAAGCAGA | -1.16
ATGTCATACTTAACTCCTCCAA | -0.956
TTCTTCAGGGTTGCAAGCAGAG | -0.987
TGTCATACTTAACTCCTCCAAG | -0.838
TAGGAAACAGTCTTTCCTGTTT | -0.521
TTTCCTGTTTTCTTCAGGGTTG | -0.588
TTCCTGTTTTCTTCAGGGTTGC | -0.392
TTGTTGGGCAGGTCAATGTCAT | -0.613
TTCAATGCAGACCTTCTTGTTG | -0.466
AGTCTTTCCTGTTTTCTTCAGG | -1.75
TTTTCTTCAGGGTTGCAAGCAG | 0.404
TCAATGCAGACCTTCTTGTTGG | -0.56
TCCAAGCTTATTGAGGACCCGA | -0.663
TTCAGGGTTGCAAGCAGAGTGT | -1.04
TATTGAGGACCCGAGAGACAGC | -1.44
TTCAGCACAGCCTCCACAGGTC | -0.0676

Source: the OligoGym collection
